The text below walks through data of PubChem BioAssay (NCATS).

Records with an inconclusive call do not appear. Unmarked numbers belong to inactive results. Activity calls are given as the source filed them. Calls come from the whole dose curve; as a rule, active = well fitted inhibition curve with a large enough effect; inconclusive = small, poorly fitted or top-dose-only effect; inactive = no such curve, though single readings can be large or run the other way.
% is set by controls: 0 for no effect and ±100 for the full control effect; potency is the fitted concentration of half-maximal effect.

The nature of the assay: HTS Assay for Allosteric Antagonists of the Human D2 Dopamine Receptor: Hit Validation in HTRF (AID 624455). Particulars: Cells stably expressing D1 dopamine receptor, inhibition mode; series mostly up to 46.1 µM; activity, negative = inhibition: at the top concentration. An outline of the steps:
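HTRF read-out; cells stably expressing D1 receptor; hits scored for inhibition of D1-mediated response. Primary screen: calcium flux, force-coupled inducible Hek293 Trex D2 line, antagonism vs EC80 dopamine.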
With `CNc1ccc2oc(C[C@H]3O[C@@]4(CC[C@H]3C)O[C@H]([C@H](C)C(=O)c3ccc[nH]3)[C@H](C)C[C@H]4C)nc2c1C(=O)O`, the “activity, negative = inhibition” value is -8.31%.

Turning to `O=[N+]([O-])c1cc(O)c(O)c([N+](=O)[O-])c1`, the “activity, negative = inhibition” value is -9.38%.

Take `C[Se]C[C@H](N)C(=O)O`: the “activity, negative = inhibition” value is 0.92%.

As for `NC(C(=O)O)c1cc(=O)[nH]o1` (centres undefined), the “activity, negative = inhibition” value was 12.5%.

Consider `Oc1ccc2c3c1O[C@H]1c4[nH]c5ccccc5c4C[C@@]4(O)C(C2)N(CC2CC2)CCC314` (some centres undefined), for which the “activity, negative = inhibition” value is 0.201%.

Regarding `NC(N)=NOCC[C@H](N)C(=O)O`, the “activity, negative = inhibition” value is 1.42%.

For the compound `COc1ccc2c(c1)/C(=C/c1cnc[nH]1)C(=O)N2`, the “activity, negative = inhibition” value was 15.1%.

Take `O=[N+]([O-])c1ccc2nc(N3CCNCC3)ccc2c1`: the “activity, negative = inhibition” value is 5.17%.

For the compound `CC(=O)c1c(O)c(C)c(O)c(Cc2c(O)c3c(c(C(=O)/C=C/c4ccccc4)c2O)OC(C)(C)C=C3)c1O`, the “activity, negative = inhibition” value is -3.03%.

As for `CCCN(CCC)[C@H]1CCc2c(F)ccc(O)c2C1`, the Potency was 7.31 µM (active).

As to `CCCN(CCC)CCc1c[nH]c2ccc(C(N)=O)cc12`, the “activity, negative = inhibition” value was 4.84%.

`COc1ccc2c(c1)C13CCCCC1C(C2)N(C)CC3` (centres undefined): the “activity, negative = inhibition” value was -0.849%.

Take `CC(=O)NBr`: the “activity, negative = inhibition” value is 3.83%.

On to `CCN(CCCl)Cc1ccccc1Br`, for which the “activity, negative = inhibition” value is -9.2%.

In the case of `NC(=O)CI`, the “activity, negative = inhibition” value was 1.72%.

On to `NNC(=O)c1ccc(O)cc1`, for which the “activity, negative = inhibition” value was -4.01%.

Take `Cc1o[nH]c(=O)c1CC(N)C(=O)O` (centres undefined): the “activity, negative = inhibition” value is -6.13%.

Consider `CC(N)[C@H](O)c1ccc(O)c(O)c1` (some centres undefined), for which the “activity, negative = inhibition” value was -6.83%.

With `CN1CCC(c2c[nH]c3ccc(O)cc23)CC1`, the “activity, negative = inhibition” value was 23.5%.

With `NC(N)=Nc1ccc2[nH]c3c(c2c1)C[C@@]1(O)[C@H]2Cc4ccc(O)c5c4[C@@]1(CCN2CC1CC1)[C@H]3O5`, the “activity, negative = inhibition” value is -4.47%.

`CC(N)Cc1c[nH]c2ccc(OCc3cccs3)cc12` (centres undefined): the “activity, negative = inhibition” value is 1.03%.

For `N[C@@H](CCl)C(=O)O`, the “activity, negative = inhibition” value was 6.4%.

With `C=CCN(C1=NCCN1)c1c(Cl)cccc1Cl`, the “activity, negative = inhibition” value is -2.04%.

As to `COC(=O)N1CCN(C(=O)Cc2ccc(Cl)c(Cl)c2)C(CN2CCCC2)C1` (centres undefined), the “activity, negative = inhibition” value is -3.6%.

In the case of `Cc1[nH]c2ccc(O)cc2c1CCN`, the “activity, negative = inhibition” value is 24.9%.

With `NCCCP(=O)(O)O`, the “activity, negative = inhibition” value was -26.5%.

As to `O=S1(=O)N(CCN2CC=C(c3c[nH]c4cc(F)ccc34)CC2)c2cccc3c2N1CCC3`, the “activity, negative = inhibition” value is 6.22%.

Consider `CN(N=O)c1cc(O)ccc1O`, for which the “activity, negative = inhibition” value is -8.9%.

Take `NC(CCCCCP(=O)(O)O)C(=O)O` (centres undefined): the “activity, negative = inhibition” value was -1.01%.
